For 40 compounds, Potency and activity change, negative = cytotoxicity results are on record in PubChem BioAssay (Tox21).

Inconclusive results are not listed. Entries that show only a call come without a potency. The source made the active and inactive calls. Calls follow the shape of the dose curve; as a rule, active = well fitted cell-killing curve with a large enough effect in the repeat runs; inconclusive = weak or mixed curves, or effect the other way; inactive = no such curve, though single readings can be large or run the other way.

A short description of the experiment: qHTS assay to identify small molecule agonists of the estrogen receptor alpha (ER-alpha) signaling pathway in the presence of an antagonist - cell viability counter screen (AID 1259386). Also: nearly all actives have a fitted effect of over 30% in size. The following applies: VM7Luc4E2 viability, CellTiter-Fluor fluorescence, 22 h; series mostly up to 92.4 µM. An excerpt: National Center for Advancing Translational Sciences [NCATS]
NIH Chemical Genomics Center [NCGC]
U.S. Environmental Protection Agency [EPA]
National Institutes of Environmental Health Sciences [NIEHS]
National Toxicology Program [NTP]
U.S. Food and Drug Administration [FDA]
Estrogen receptor (ER), a member of nuclear hormone receptor plays an important role in development, metabolic homeostasis and reproduction. Two subtypes of ER, ER-alpha and ER-beta, have similar expression patterns with some uniqueness in both types. Endocrine disrupting chemicals (EDCs) and their interactions with steroid hormone receptors like ER causes disruption of normal endocrine function. Therefore, it is important to understand the effect of environmental chemicals in ER signaling pathway. For identifying ER agonists, VM7Luc4E2 cell line has been used in the current assay.
VM7Luc4E2 cell line (provided by Denison MS, University of California) endogenously expresses full-length ER-alpha and is stably transfected with a plasmid containing four estrogen responsive elements (ERE) upstream of a luciferase reporter gene. This current screening for measuring luciferase reporter gene activity using VM7Luc4E2 cells against Tox21 10K library collection is a confirmation study on agonist mode screening in presence of ER-antagonist (ICI-182,780) at 10.0nM final concentration. The cytotoxicity of the compounds was tested in parallel by measuring the cell viability using CellTiter-Fluor assay system (Promega, Madison, WI) in the same wells.
Tox21 Assay Protocol Summary:
VM7Luc4E2 cells were cultured in phenol red free assay medium containing 10% charcoal stripped FBS for 5 days prior to the assay. The cells were dispensed at 4,000 cells in 4uL of assay medium per well into white wall/solid-bottom 1536-well plates (Corning Life Sciences, Corning, NY) using a Multidrop Combi (Thermo Fisher Scientific Inc., Waltham, MA) dispenser. After the assay plates were incubated at 37C and 5% CO2 for 24hr, 1uL of 10.0nM (final concentration) ICI-182,780 or assay buffer was added using two separate tips of Flying Reagent Dispenser (FRD, Aurora Discovery, San Diego, CA). Then 23nL of compounds dissolved in DMSO at 15 concentrations and positive controls or DMSO only was transferred to the assay plates by a Pintool station (Wako, San Diego, CA). The assay plates were incubated at 37C and 5% CO2 for 22hr. After 21hr incubation at 37C, 1uL/well CellTiter-Fluor reagent (Promega Corporation, Madison, WI) was added to each well using FRD and after 1hr incubation at 37C and 5% CO2, the fluorescence signal was measured on ViewLux plate reader (PerkinElmer, Shelton, CT).
A general note: Quantitative high-throughput screening tests each substance at several concentrations.
Regarding `CC(C)CC(C)CC(C)CC(C)COC(=O)c1ccccc1C(=O)OCC(C)CC(C)CC(C)CC(C)C` (stereo not given), the Potency entry was “inactive”.
The same measure, in the same setting: the same measure for `O=C(NCC(O)CO)c1c(I)c(C(=O)NCC(O)CO)c(I)c(N(CCO)C(=O)CO)c1I` (stereo not given): “inactive”; for `O=C(Nc1ccc(Cl)c(Cl)c1)C1CC1`: “inactive”; for `COc1ccc(S(=O)(=O)N2c3ccc(Cl)cc3[C@@](O)(c3ccccc3Cl)[C@H]2C(=O)N2CCC[C@@H]2C(N)=O)cc1OC`: “inactive”.
As for `CN1CCN(CC(=O)N2c3ccccc3C(=O)Nc3cccnc32)CC1`, the activity change, negative = cytotoxicity was -1.63% [at 8.39 µM] (inactive).
With `O=C(O)c1cc(Br)c(O)c(Br)c1`, the Potency result was “inactive”.
For the compound `CC(C)CC(=O)O`, the Potency result is “inactive”.
On the same count and under the same terms, the same measure for `OCCCCC(O)CO` (stereo not given): “inactive”; for `CC(C)c1ccc2cc(C(C)C)ccc2c1`: “inactive”; for `COc1ccc(C2CNC(=O)C2)cc1OC1CCCC1` (stereo not given): “inactive”.
Same read-out and setting: with `COP(=O)(OC)OC(c1ccc(Cl)cc1)P(=O)(OC)OC` (stereo not given) the entry was “inactive”.
Turning to `COCCc1ccc(OCC2CO2)cc1` (stereo not given), the Potency entry is “inactive”.
As to `CCCCCCOc1ccccc1C(N)=O`, the Potency result is “inactive”.
On to `NNc1nnc(NN)c2ccccc12`, for which the Potency entry is “inactive”.
On the same count and under the same terms, the same measure for `CCCOC(OCCC)OCCC`: “inactive”; for `CC(=O)N[C@@H](CCC(=O)O)C(=O)O`: “inactive”.
Same read-out and setting: with `CCCCCCCCC(=O)Cl` the entry was “inactive”; with `CN(C)c1ccc(C=O)cc1`, “inactive”.
The same measure, in the same setting: the same measure for `O=C1O[C@@H]2[C@@H](O)[C@H](O)O[C@@H]2[C@H]1O`: “inactive”; for `O=Cc1ccc(Cl)c(Cl)c1`: “inactive”; for `CC(C)(C)c1cc(CCC(=O)NN)cc(C(C)(C)C)c1O`: “inactive”.
`NCCS`: the Potency result is “inactive”.
On the same count and under the same terms, with `CC(=O)Nc1ccc(S(=O)(=O)Cl)cc1` the entry was “inactive”; with `CCN1CCc2nc(N)oc2CC1`, “inactive”; with `COc1cc2c(cc1OC)[C@@H]1CC(=O)[C@@H](CC(C)C)CN1CC2`, “inactive”.
Same read-out and setting: the same measure for `C[C@@H](O)[C@H]1C(=O)N2C(C(=O)O)=C(SCCN=CN)C[C@H]12`: “inactive”.
On the same count and under the same terms, with `CCCCNc1ccc(C(=O)OCCN(C)C)cc1` the entry was “inactive”; with `OCCC(F)(F)C(F)(F)C(F)(F)C(F)(F)C(F)(F)C(F)(F)C(F)(F)C(F)(F)F`, “inactive”; with `O=C(CS(=O)Cc1ccco1)NC/C=C\COc1cc(CN2CCCCC2)ccn1` (stereo not given), “inactive”.
Turning to `CCOCCOC(=O)/C=C/c1ccc(OC)cc1`, the Potency result is “inactive”.
Consider `CN1C(C)(C)CCCC1(C)C`, for which the Potency result is “inactive”.
Still for that read-out and setting: with `CC(C)OC(=O)CCCCC(=O)OC(C)C` the entry was “inactive”; with `Cc1cccc(C)c1NC(=O)c1ccccc1C(=O)O`, “inactive”; with `CNS(=O)(=O)CCc1ccc2[nH]cc(C3CCN(C)CC3)c2c1`, “inactive”.
Same read-out and setting: the same measure for `CN(C)CCOCCO`: “inactive”; for `Nc1ncnc(Nc2ccccc2)n1`: “inactive”.
Still for that read-out and setting: the same measure for `Cc1ccsc1/C=C/C1=NCCCN1C`: “inactive”; for `COc1ccc2c(c1)C(=O)N(CCc1ccc(S(=O)(=O)NC(=O)NC3CCCCC3)cc1)C(=O)C2(C)C`: “inactive”.
Take `CCOC(=O)c1ccc(OC(=O)CCCCCN=C(N)N)cc1`: the Potency entry is “inactive”.
Still for that read-out and setting: the same measure for `CC(C)=O`: “inactive”.
